Sampled rows, rich in hits. Any-hit rate of the full collection: about 4.9%.
USP10 block – inhibitors of human USP10 deubiquitinase; Q14694; purified USP10, Ub-rhodamine fluorescence, 60 min; inhibition, % at 20 µM; 47,000 compounds, 1.1% hits
USP8 inh – inhibitors of human USP8 deubiquitinase; 47,000 compounds, 4.2% hits; P40818; purified USP8, Ub-rhodamine cleavage fluorescence, 30 min; inhibition, % at 20 µM; AID 1645853
UCHL1 inh – inhibitors of human UCHL1 deubiquitinase; AID 1645859; 47,000 compounds, 0.2% hits; purified UCHL1, Ub-rhodamine cleavage fluorescence; inhibition, % at 20 µM; P09936
USP7 block – inhibitors of human USP7 deubiquitinase; Q93009; purified USP7, Ub-rhodamine cleavage fluorescence; inhibition, % at 20 µM; 47,000 compounds, 0.3% hits; AID 1645854
OTUD3 block – human OTUD3 deubiquitinase inhibition | Q5T2D3 | purified OTUD3, Ub-rhodamine fluorescence, 2 h | inhibition, % at 25 µM | 47,000 compounds, 0.7% hits
Target sequence (Q5T2D3 whole entry, looked up): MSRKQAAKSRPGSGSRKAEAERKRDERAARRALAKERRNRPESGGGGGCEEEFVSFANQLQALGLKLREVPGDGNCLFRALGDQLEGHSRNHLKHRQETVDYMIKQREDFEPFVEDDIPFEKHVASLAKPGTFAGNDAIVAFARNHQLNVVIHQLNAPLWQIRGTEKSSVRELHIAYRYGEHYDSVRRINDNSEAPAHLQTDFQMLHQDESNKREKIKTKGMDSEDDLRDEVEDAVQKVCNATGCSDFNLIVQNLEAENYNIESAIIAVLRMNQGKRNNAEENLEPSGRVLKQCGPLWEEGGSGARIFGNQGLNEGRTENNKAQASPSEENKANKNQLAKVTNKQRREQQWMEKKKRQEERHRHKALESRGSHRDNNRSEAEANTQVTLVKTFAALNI
* = called active by the depositor. Cut-off read from the data, not from the text of the source: active = inhibition above about 30%; inactive = the rest.

SMILES | USP10 block | USP8 inh | UCHL1 inh | USP7 block | OTUD3 block
Cn1c2ccccc2c(=O)c2c(=O)n(-c3cccc(Cl)c3)c(-c3cccs3)nc21 | 63* | 94* | 29 | 66* | -7
O=C(Nc1cccc(-c2nc3cnccc3o2)c1)c1ccc(Br)o1 | 1 | 66* | 1 | 20 | 21
CC(Nc1ncnc2cc(-c3ccc(Cl)cc3)sc12)c1ccccn1 (stereo not drawn) | 14 | 57* | 0 | 5 | 3
CN1CC[C@@]2(C(=O)N3CCCC3)CCN(S(=O)(=O)c3ccc(F)cc3)CC[C@@H]12 | 1 | -37 | -1 | -2 | -1
O=C(C1CC1)N1CCCCCC1C1CCNCC1 (stereo not drawn) | 0 | 14 | 1 | 0 | 6
Cc1noc(-c2ccccc2NC(=O)c2ccc(Cl)c(Cl)c2)n1 | 6 | 10 | 2 | 4 | 10
O=C(CCCCn1c(=O)c2ccccc2n(CC(=O)NCCC2=CCCCC2)c1=O)NCc1ccc2c(c1)OCO2 | 13 | -1 | 0 | -3 | -1
Cc1noc(-c2csc(C(=O)NCc3ccccc3F)n2)n1 | -1 | 2 | 0 | 0 | -4
CCOC(=O)c1cc2c(ccn2-c2ccc(F)cc2)n1CC(=O)Nc1ccc2c(c1)OCCO2 | 37* | 54* | -3 | 5 | -1
COc1cccc(NC(=O)[C@H](C)NC(=O)c2cc3c(OC)c(OC)ccc3[nH]2)c1 | 3 | 81* | 7 | 6 | -6
Fc1cc2c(c(CSc3nnc4ccccn34)c1)OC(c1ccccc1)OC2 (stereo not drawn) | 9 | 49* | 4 | -36 | 9
Cc1cc(OCC(=O)Nc2ccccc2C(=O)Nc2ccccc2)ccc1Cl | 35* | 21 | -1 | 10 | 4
NS(=O)(=O)c1ccc(CCNC(=O)c2cc(-c3ccc4c(c3)OCO4)nc3ccccc23)cc1 | 16 | 31* | 4 | -9 | -12
CCCCCCCC1OC(=O)Cc2cc(O)c(O)c(O)c21 (stereo not drawn) | 82* | 77* | 63* | 75* | 92*
COc1ccc(N2CCn3c(SCC(=O)Nc4cccc(F)c4)nnc32)cc1 | 12 | 31* | 5 | 13 | 14
COCCN1C(=O)c2ccccc2C(C(=O)Nc2ccc3c(c2)OCO3)C12CCCC2 (stereo not drawn) | 0 | 69* | 4 | 9 | 13
COc1cc2c(c(OC)c1OC)-c1ccc(N3CCN(c4cccc(Cl)c4)CC3)c(=O)cc1[C@@H](NC(C)=O)CC2 | -1 | 55* | 6 | 8 | -2
COc1cccc(C2c3[nH]c4ccccc4c3C[C@@H]3C(=O)N(C4CCCC4)CC(=O)N23)c1OC (stereo partly drawn) | -8 | -46 | -4 | -6 | -40
COc1ccc(CCNC(=O)Cn2c(=O)n(CCCC(=O)NC3CCCC3)c(=O)c3cc(Cl)ccc32)cc1OC | -1 | -13 | -5 | -7 | 9
CCN1C[C@@H]2C[C@]2(c2ccccc2OC)C(=O)c2ncccc21 | -4 | 94* | 1 | -8 | -20
O=S(=O)(c1cccnc1)N1CCC2(C1)Nc1cccnc1NC2=NCc1ccccc1 (stereo not drawn) | -7 | -107 | -5 | -28 | -111
CN(Cc1ccc2c(c1)OCO2)C(=O)c1nc(-c2ccccc2)n(-c2ccccc2)n1 | 5 | -49 | 4 | 4 | 13
O=c1c2ccccc2c2ccccc2c(=O)n1-c1ccc2c(c1)OCO2 | 2 | 13 | 3 | -3 | 7
NC(=O)C1(N2CCCCC2)CCN(C(=O)c2[nH]nc3c2CCc2ccccc2-3)CC1 | -5 | 87* | 4 | 4 | -11
COc1ccc(-c2cc(C(=O)NCC(c3ccccc3)N3CCCCC3)no2)cc1 (stereo not drawn) | -3 | -4 | -3 | 0 | -6
SMILES | USP10 block | USP8 inh | UCHL1 inh | USP7 block | OTUD3 block
COc1ccc(-n2c(=O)c3ccc(C(=O)NCCc4ccccc4)cc3n(CC(=O)NCc3ccco3)c2=O)cc1 | 44* | 6 | 6 | -15 | 25
Cc1ccc(-c2noc(Cc3nnc(-c4ccccc4)o3)n2)cc1 | -4 | -13 | 2 | 7 | -14
COc1ccc(NC2c3ccccc3C(=O)N2c2ccccn2)cc1 (stereo not drawn) | -9 | 83* | 3 | -9 | -11
O=C(CCc1nnc2n(Cc3ccccc3)c(=O)c3ccccc3n12)NCCN1CCCC1 | 1 | -4 | -5 | -56 | -7
CCN1CCN(C(=O)c2cc3occc3c(Nc3ccc(OC)cc3)n2)CC1 | 2 | -2 | -3 | 0 | -4
Cc1cccc(NC(=O)C2CCN(S(C)(=O)=O)c3ccccc3O2)c1C (stereo not drawn) | 2 | 3 | -2 | 2 | -3
COC(=O)c1cccc(NC(=O)c2ccc(OC)c(S(=O)(=O)N3CCCc4ccccc43)c2)c1 | -1 | -19 | -2 | 2 | -12
CCOc1ncccc1C(=O)Nc1ccnn1Cc1ccc(C)s1 | 5 | 2 | 4 | -11 | 7

Bioassay records (PubChem)
